system: not listed separately; test: viability loss of caspase-8 NB7 cells with TRAIL – with/without TRAIL, luminescence panel, confirmation (AID 651596); conditions: NB7 neuroblastoma + caspase-8, without TRAIL, NB7 Caspase-8, without TRAIL, mean of runs, at 10 µM

Structure (SMILES) | activity [%]
COC(=O)c1ccc(/C=C/c2nc3ccccc3c(=O)[nH]2)cc1 | 52.2
CCOc1ccc(-c2cc(C(=O)N3CCC(C)CC3)c3ccccc3n2)cc1 | 47.2
CCOc1ccc(NC(=O)Nc2cccs2)cc1 | 46.8
CCCCCCCn1c2c(c(=N)c3ccccc31)CCC2 | 51.8
CN(C(=O)COC(=O)c1cnc(Cl)c(Cl)c1)C1CCCCC1 | 47.4
COC(=O)c1ccc(/C=C(\C#N)c2ccccn2)cc1 | 40.8
Cc1cc2nc(-c3ccc(SCC(=O)Nc4nccs4)nc3)[nH]c2cc1C | 46.6
C(=C\c1ccco1)/c1nc2ccccc2[nH]1 | 31.6
Cc1nc2cc(NC(=O)Nc3cccc([N+](=O)[O-])c3)ccc2n1C | 54.4
O=C(ONC1=NCCCCC1)c1ccc(Cl)cc1 | 47.2
O=C(NC(=O)c1ccccc1)Nc1ccccc1 | 49.9
O=C(N/N=C/c1cccc(OC(=O)c2ccco2)c1)c1ccc(F)cc1 | 28.9
CN(C)CCCN(C(=O)c1ccc(S(=O)(=O)N2CCCc3ccccc32)cc1)c1nc2ccc(F)cc2s1 | 52.9
O=c1[nH]c(=S)[nH]c2c1C(c1ccc(Cl)c(Cl)c1)OC(CCc1ccccc1)C2 (stereo not given) | 37.3
O=C(NNC(=O)c1cc(OCC(F)(F)F)ccc1OCC(F)(F)F)c1ccc(Cl)c(Cl)c1 | 50.9
Nc1ccccc1C(=O)NN=Cc1cccc([N+](=O)[O-])c1 | 42.9
Cc1ccn2cc(C(=O)Nc3ccc4c(c3)OCCO4)nc2c1 | 50.8
Cn1nnc(NC(=O)c2ccc(C(C)(C)C)cc2)n1 | 51.8
CCCCC1CCC(C(=O)N(CCC(C)C)c2c(N)n(CCCC)c(=O)[nH]c2=O)CC1 (stereo not given) | 39.2
COc1ccc(OCC(=O)N/N=C/C=C/c2ccccc2)cc1 | 45.4

Structure (SMILES) | activity [%]
CCOC(=O)C(=C1Nc2ccccc2N1)n1c(-c2cccnc2)nc2ccccc21 | 52
O=C(Oc1c(CN2CCOCC2)cc(Cl)c2cccnc12)c1cccs1 | 53.5
COc1ccc(-c2cc(C(=O)N/N=C/c3cccnc3)c3ccccc3n2)cc1 | 40.8
COc1ccc(-c2nc(-c3ccc(NC(=O)c4ccncc4)cc3)no2)cc1OC | 47.2
CC1(C)N=C(N)N=C(N)N1c1ccc(CCCCc2ccccc2)cc1 | 54.3
C=Cc1ccc(Cn2c(C)c(C(=O)NCc3cccc(C(F)(F)F)c3)sc2=O)cc1 | 20.5
Cc1nc2cc(NC(=O)c3ccco3)ccc2n1C | 48
CCOc1ccc2nc(NC(=O)c3cccc(-c4cc5ccccc5oc4=O)c3)sc2c1 | 31.1
CCSc1ccc(-c2ccc(C)cc2)nn1 | 51.1
COc1ccc(NS(=O)(=O)c2cccc(C(=O)N/N=C/c3c(F)c(F)c(F)c(F)c3F)c2)cc1 | 47.5
CC(C)C(=O)Nc1ccc(NC(=O)c2ccccn2)cn1 | 53
Cc1ccc(-n2nnc(-c3cccnc3Cl)n2)cc1 | 47.5
O=C(Nc1ccc(C(=O)O)cc1)/C(=C\C=C\c1ccccc1)NC(=O)c1ccccc1Cl | 53.1
O=C(Nc1ccc2ccccc2c1)c1ccc(Cl)cc1 | 51.3
CCN(CC)c1ccc(NC(=O)Nc2ccccc2)cc1 | 47
Cc1nn(-c2ccccc2)c2nc(N)c(C#N)c(-c3ccc(F)cc3)c12 | 46.8
Cc1nc(Cl)c2oc3ccccc3c2n1 | 31.1
O=C1Cc2c(-c3ccccc3)cc(-c3cccc(Cl)c3)nc2-c2ccccc2N1 | 39.5
O=C(NC1=NCCS1)c1cc2ccccc2o1 | 48.6
Cc1cccc(CC(=O)Nc2cc(C)c3c(=O)oc4ccccc4c3n2)c1 | 45.5

target: Tumor necrosis factor receptor superfamily member 10B (Homo sapiens) (UniProt O14763); test: compound enhancement of TRAIL-induced cell killing – NB7 cells plus caspase-8, luminescence, panel, dose response (AID 652002); conditions: NB7 neuroblastoma +caspase-8, TRAIL sensitization, luminescence viability, NB7+Caspase-8, with TRAIL, run 1; at 12.5 µM (top of the series)
Sequence (O14763 whole entry, looked up): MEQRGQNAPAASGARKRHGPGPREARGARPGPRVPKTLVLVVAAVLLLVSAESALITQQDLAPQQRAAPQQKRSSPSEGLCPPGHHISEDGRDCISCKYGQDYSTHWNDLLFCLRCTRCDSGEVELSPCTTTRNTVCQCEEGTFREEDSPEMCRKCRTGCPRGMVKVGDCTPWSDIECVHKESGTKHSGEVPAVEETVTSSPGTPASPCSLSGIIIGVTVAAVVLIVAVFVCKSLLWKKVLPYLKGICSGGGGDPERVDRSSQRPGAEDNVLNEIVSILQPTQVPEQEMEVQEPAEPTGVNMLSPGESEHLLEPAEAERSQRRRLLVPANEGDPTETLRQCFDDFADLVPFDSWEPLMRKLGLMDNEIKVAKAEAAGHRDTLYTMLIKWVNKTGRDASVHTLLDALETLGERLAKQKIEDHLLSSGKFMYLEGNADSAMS

Structure (SMILES) | activity, % sensitization [%]
COC(=O)c1ccc(/C=C/c2nc3ccccc3c(=O)[nH]2)cc1 | -15.3
CCOc1ccc(-c2cc(C(=O)N3CCC(C)CC3)c3ccccc3n2)cc1 | 23.7
CCOc1ccc(NC(=O)Nc2cccs2)cc1 | 36.3
CCCCCCCn1c2c(c(=N)c3ccccc31)CCC2 | 30.9
CN(C(=O)COC(=O)c1cnc(Cl)c(Cl)c1)C1CCCCC1 | 11.9
COC(=O)c1ccc(/C=C(\C#N)c2ccccn2)cc1 | -7.25
Cc1cc2nc(-c3ccc(SCC(=O)Nc4nccs4)nc3)[nH]c2cc1C | 5.16
C(=C\c1ccco1)/c1nc2ccccc2[nH]1 | -0.105
Cc1nc2cc(NC(=O)Nc3cccc([N+](=O)[O-])c3)ccc2n1C | 44.4
O=C(ONC1=NCCCCC1)c1ccc(Cl)cc1 | 16.1
O=C(NC(=O)c1ccccc1)Nc1ccccc1 | 28.7
O=C(N/N=C/c1cccc(OC(=O)c2ccco2)c1)c1ccc(F)cc1 | 54.4
CN(C)CCCN(C(=O)c1ccc(S(=O)(=O)N2CCCc3ccccc32)cc1)c1nc2ccc(F)cc2s1 | -21.5
O=c1[nH]c(=S)[nH]c2c1C(c1ccc(Cl)c(Cl)c1)OC(CCc1ccccc1)C2 (stereo not given) | -9.52
O=C(NNC(=O)c1cc(OCC(F)(F)F)ccc1OCC(F)(F)F)c1ccc(Cl)c(Cl)c1 | -9.65
Nc1ccccc1C(=O)NN=Cc1cccc([N+](=O)[O-])c1 | 44.8
Cc1ccn2cc(C(=O)Nc3ccc4c(c3)OCCO4)nc2c1 | 38.4
Cn1nnc(NC(=O)c2ccc(C(C)(C)C)cc2)n1 | 47.5
CCCCC1CCC(C(=O)N(CCC(C)C)c2c(N)n(CCCC)c(=O)[nH]c2=O)CC1 (stereo not given) | -14.2
COc1ccc(OCC(=O)N/N=C/C=C/c2ccccc2)cc1 | 44.7

Structure (SMILES) | activity, % sensitization [%]
CCOC(=O)C(=C1Nc2ccccc2N1)n1c(-c2cccnc2)nc2ccccc21 | 44.5
O=C(Oc1c(CN2CCOCC2)cc(Cl)c2cccnc12)c1cccs1 | 24.4
COc1ccc(-c2cc(C(=O)N/N=C/c3cccnc3)c3ccccc3n2)cc1 | 22.7
COc1ccc(-c2nc(-c3ccc(NC(=O)c4ccncc4)cc3)no2)cc1OC | -12.9
CC1(C)N=C(N)N=C(N)N1c1ccc(CCCCc2ccccc2)cc1 | 58.2
C=Cc1ccc(Cn2c(C)c(C(=O)NCc3cccc(C(F)(F)F)c3)sc2=O)cc1 | -5.7
Cc1nc2cc(NC(=O)c3ccco3)ccc2n1C | 30.3
CCOc1ccc2nc(NC(=O)c3cccc(-c4cc5ccccc5oc4=O)c3)sc2c1 | -26.2
CCSc1ccc(-c2ccc(C)cc2)nn1 | 47.8
COc1ccc(NS(=O)(=O)c2cccc(C(=O)N/N=C/c3c(F)c(F)c(F)c(F)c3F)c2)cc1 | 7.56
CC(C)C(=O)Nc1ccc(NC(=O)c2ccccn2)cn1 | 34.7
Cc1ccc(-n2nnc(-c3cccnc3Cl)n2)cc1 | 33.6
O=C(Nc1ccc(C(=O)O)cc1)/C(=C\C=C\c1ccccc1)NC(=O)c1ccccc1Cl | 43.1
O=C(Nc1ccc2ccccc2c1)c1ccc(Cl)cc1 | 33.9
CCN(CC)c1ccc(NC(=O)Nc2ccccc2)cc1 | 37.6
Cc1nn(-c2ccccc2)c2nc(N)c(C#N)c(-c3ccc(F)cc3)c12 | -8.21
Cc1nc(Cl)c2oc3ccccc3c2n1 | -4.95
O=C1Cc2c(-c3ccccc3)cc(-c3cccc(Cl)c3)nc2-c2ccccc2N1 | -1.76
O=C(NC1=NCCS1)c1cc2ccccc2o1 | 45.6
Cc1cccc(CC(=O)Nc2cc(C)c3c(=O)oc4ccccc4c3n2)c1 | -12.3

— PubChem BioAssay
